# Laboratory results from PubChem BioAssay AID1159537 (DiRusso Lab, Biochemistry Department, University of Nebraska, 2015).
# The whole screen tested about 44,000 compounds, of which about 370 (0.84%) were called active. The rule behind the calls is not given here. The full list was thinned out, with actives kept by preference.
# Assay: compounds raising algal triacylglycerol storage – qHTS, Chlamydomonas reinhardtii, primary screen (AID 1159537);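 note: hits raise Nile Red signal meaning more stored TAG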
# Conditions: Chlamydomonas reinhardtii TAG, Nile Red fluorescence, 72 h; screened at 10 µM (by protocol)
row,Compound,outcome
1,O=S(=O)(Nc1cccc(O)c1)c1ccc(-c2ccccc2)cc1,inactive
2,COc1ccc(CNC(=O)C(c2ccccc2)c2ccccc2)cc1,inactive
3,COc1ccccc1N(CC(=O)NC12CC3CC(CC(C3)C1)C2)S(=O)(=O)c1ccccc1,inactive
4,COCCN1C(=O)C(O)=C(C(=O)c2ccc(C)o2)C1c1cccc(Cl)c1 (centres undefined),inactive
5,CS(=O)(=O)N(Cc1ccc(C(=O)Nc2cccnc2)cc1)c1ccccc1,inactive
6,Cc1ccccc1N(C(F)F)S(=O)(=O)c1cc([N+](=O)[O-])ccc1C,inactive
7,O=C(COc1ccc([N+](=O)[O-])cc1)Nc1ccc(Cl)cc1,inactive
8,CC(C(=O)NCc1ccncc1)N(c1ccccc1)S(C)(=O)=O (centres undefined),inactive
9,NC(=O)c1cc(NC(=O)CCC(=O)O)ccc1N1CCOCC1,inactive
10,O=C(Nc1cccc(Cl)c1Cl)c1ccc(I)o1,inactive
11,Cc1ccc(OCCOCCN2CCN(C)CC2)c(Br)c1,inactive
12,CC(=O)NS(=O)(=O)c1ccc(NC(=O)C2C3C=CC(C3)C2C(=O)O)cc1 (centres undefined),inactive
13,O=C(/C=C/c1ccc(-c2ccccc2Cl)o1)c1ccco1,inactive
14,COc1ccc(Cl)cc1N(CC(=O)NCC1CCCO1)S(C)(=O)=O (centres undefined),inactive
15,COc1ccccc1CN(C)C1CCN(C)CC1,inactive
16,O=C(COc1ccc(Br)cc1Cl)NCCO,inactive
17,O=C1CC(N2CCN(c3ccc([N+](=O)[O-])cc3)CC2)C(=O)N1c1cccc(Cl)c1 (centres undefined),inactive
18,COc1ccc(S(=O)(=O)N2CCN(c3ccccc3F)CC2)cc1OC,inactive
19,Clc1ccc(-n2nnnc2SCc2nn[nH]n2)cc1,inactive
20,O=C(c1ccc(C#CC2(O)CCCCC2)cc1)N1CCN(c2ccccc2Cl)CC1,inactive
21,NC(=O)c1c(NC(=O)COc2ccc([N+](=O)[O-])cc2)sc2c1CCCC2,inactive
22,O=[N+]([O-])c1ccccc1OCCCCN1CCCCC1,inactive
23,CCOc1ccc(NC(=O)Nc2nnc(Cc3ccc(OC)cc3)s2)cc1,inactive
24,O=C(C1=C(O)C(=O)N(c2ncccn2)C1c1cccc([N+](=O)[O-])c1)c1ccco1 (centres undefined),inactive

row,Compound,outcome
1,CC(=O)N(c1ccccc1)C1CC(C)Nc2ccccc21 (centres undefined),inactive
2,COc1ccc(CSc2nnc(-c3ccc(Cl)cc3Cl)o2)cc1[N+](=O)[O-],inactive
3,O=C(c1ccc(CN2CCOCC2)cc1)N(Cc1ccccc1)Cc1ccccc1,active
4,O=C(O)c1sc2cc(F)ccc2c1Cl,inactive
5,O=C(O)c1ccccc1C(=O)c1ccc(O)cc1O,inactive
6,Cc1ccc(NC(=O)c2ccccc2Br)cc1C,inactive
7,Cc1ccc(C(=O)N2CCN(c3ccccc3)CC2)cc1,inactive
8,CCCC(=O)Nc1cccc(NC(=O)COc2ccc(C)c(C)c2)c1,inactive
9,O=C(CCCOc1ccc(Cl)cc1Cl)N1CCCC1,inactive
10,O=C1CC(N2CCN(c3ccccc3O)CC2)C(=O)N1c1ccc(Br)cc1 (centres undefined),inactive
11,O=C(c1ccc([N+](=O)[O-])cc1)N1CCN(C2CCCC2)CC1,inactive
12,Cc1ccccc1-c1nc(-c2ccncc2)no1,inactive
13,CCCCOc1ccc(N2C(=O)CC(N3CCN(c4ccccn4)CC3)C2=O)cc1 (centres undefined),inactive
14,NC(=O)c1ccc2[nH]c3c(c2c1)CCCC3,inactive
15,Cc1cc(OCCN2CCN(C)CC2)ccc1C(C)C,active
16,Cc1ccc(C(C)C)cc1OCCN1CCCC1,inactive
17,O=C(NC12CC3CC(CC(C3)C1)C2)c1ccccc1C(=O)NC12CC3CC(CC(C3)C1)C2,inactive
18,CCc1ccc(OCC(=O)Nc2ccc(F)cc2)cc1,inactive
19,COc1cc(C=O)cc(Br)c1OCc1ccccn1,inactive
20,CCCc1ccc(OCC(O)CN2CCN(CCO)CC2)cc1 (centres undefined),inactive
21,O=C(COc1ccc(F)cc1)NCc1ccco1,inactive
22,CCOc1ccccc1NC1=NS(=O)(=O)c2ccccc21,inactive
23,COc1cc(C(=O)Nc2sc3c(c2C(N)=O)CCC3)cc(OC)c1OC,inactive
24,C=CCNC(=O)COc1ccc(C)cc1Br,inactive

row,Compound,outcome
1,CN1CCN(C(=O)c2sc3cc(Cl)ccc3c2Cl)CC1,active
2,CCOc1ccc(NC(=O)C(=O)NCCc2ccc(Cl)cc2)cc1,inactive
3,CC(=O)c1nc2ccccc2n1Cc1ccccc1,inactive
4,O=C(Cc1ccc(F)cc1)NCc1ccncc1,inactive
5,Clc1ccc(CN2CCOCC2)c(Cl)c1,inactive
6,COc1cccc(OCCOc2ccc(C)cc2OC)c1,inactive
7,CC(=O)c1nc2cc([N+](=O)[O-])ccc2n1Cc1ccccc1,active
8,O=C(O)c1sc2ccccc2c1Cl,inactive
9,O=[N+]([O-])c1ccc(S(=O)(=O)Nc2cc(Cl)ccc2O)cc1,inactive
10,COc1cccc(CN2CCN(C/C=C/c3ccccc3)CC2)c1OC,inactive
11,O=C(O)Cn1c2ccccc2c2cc([N+](=O)[O-])ccc21,inactive
12,Cn1c(SCC(=O)Nc2cccc([N+](=O)[O-])c2)nc2ccccc21,inactive
13,O=C(Cc1ccc(Cl)cc1)N1CCN(c2ccc(Cl)cc2[N+](=O)[O-])CC1,inactive
14,CC1CCN(c2ccc(C(=O)O)cc2[N+](=O)[O-])CC1,inactive
15,C=CCn1c(=O)c(C2=NS(=O)(=O)c3ccccc3N2)c(O)c2ccccc21,inactive
16,O=C(c1cccc([N+](=O)[O-])c1)c1ccc2c(c1)C(=O)N(c1nccs1)C2=O,inactive
17,CC(=O)N1CCN(Cc2c(Cl)cccc2Cl)CC1,inactive
18,Cc1cccc(NC(=O)C(=O)NC(C)c2ccccc2)c1 (centres undefined),inactive
19,O=C(COc1ccc(Br)cc1)Nc1ccc(N2CCOCC2)cc1,inactive
20,O=C(Nc1ccccc1F)C1CC(=O)N(c2ccccc2F)C1 (centres undefined),inactive
21,Cc1cccc(C)c1OCC(=O)Nc1ccc([N+](=O)[O-])cc1,inactive
22,Cc1ccc(C(C)C)c(OCC(O)CN2CCCC(C)C2)c1 (centres undefined),inactive
23,O=C(Nc1cccnc1)c1cccc(C(=O)Nc2cccnc2)c1,inactive
24,CCOc1ccc(N2C(=O)CC(SCC(=O)Nc3ccc(F)cc3)C2=O)cc1 (centres undefined),inactive

row,Compound,outcome
1,O=C(COc1ccc([N+](=O)[O-])cc1)Nc1cccc(Br)c1,inactive
2,CCOc1ccc(-c2cc(C(=O)NCc3ccccn3)c3ccccc3n2)cc1,inactive
3,NC(=O)CCSc1ccc(Cl)cc1,inactive
4,Clc1ccc(OCc2nc(-c3cccnc3)no2)c(Cl)c1,inactive
5,CCN(CC)CCC(=O)c1ccc(C(C)C)cc1,inactive
6,Cc1ccc(CNC(=O)c2ccccc2Br)cc1,inactive
7,O=S(=O)(CCc1ccccc1)Nc1ccccc1,inactive
8,CC(=O)Nc1ccc(NC(=O)c2ccc(F)cc2)cc1,inactive
9,Cc1ccc2oc(-c3ccc(C)c(N)c3)nc2c1,inactive
10,O=C(Nc1ccccc1C(=O)NCCN1CCOCC1)c1cccc(I)c1,inactive
11,O=C(NCC1CCNCC1)C(=O)NC1CCCCC1,inactive
12,N#CC1=C(SCc2ccccc2)NC(=O)CC1c1ccc(Br)cc1 (centres undefined),inactive
13,CCN(CC)CCCOc1ccc(C)cc1[N+](=O)[O-],inactive
14,Clc1ccccc1OCCCCN1CCOCC1,active
15,CC(=O)c1ccc(NC(=O)c2ccc(CN(c3ccccc3)S(C)(=O)=O)cc2)cc1,inactive
16,CCN1CCN(C2CCN(Cc3ccccc3)CC2)CC1,inactive
17,CCOc1ccc(NC(=O)C(=O)NCc2ccccc2OC)cc1,inactive
18,Cc1ccc(-c2nc(-c3cccnc3)no2)cc1Cl,inactive
19,CC1=C(C(=O)Nc2ccc(C)cn2)C(c2cccc(Cl)c2Cl)C2=C(CCCC2=O)N1 (centres undefined),inactive
20,Cc1ccc(C(=O)c2ccc(N3CCN(C)CC3)c([N+](=O)[O-])c2)cc1,active
21,COc1ccc(Nc2nc(Nc3ccc(OC)cc3)nc(N3CCNCC3)n2)cc1,inactive
22,COc1ccc(N(CC(=O)Nc2ccc(C)cc2)S(C)(=O)=O)c(OC)c1,inactive
23,Cc1cc(C)c2nc(C)cc(Nc3ccc4c(c3)OCCO4)c2c1,inactive
24,COc1ccccc1/C=C(/C#N)c1nc2ccccc2[nH]1,inactive

row,Compound,outcome
1,COc1cc(/C=C(\C#N)c2nc3ccc(C)cc3[nH]2)c(Br)cc1O,inactive
2,COc1ccc(/C=C(/NC(=O)c2ccco2)C(=O)Nc2ccc([N+](=O)[O-])cc2)cc1,inactive
3,Cc1ccc(C(=O)CNc2ccc(F)cc2)cc1,inactive
4,COc1ccccc1OCCNc1cc(N2CCOCC2)ccc1[N+](=O)[O-],inactive
5,Cc1cc(OCCCCN2CCOCC2)ccc1C(C)C,active
6,O=C(c1ccc([N+](=O)[O-])cc1)N1CCN(c2cccc(Cl)c2)CC1,inactive
7,COc1ccc(-c2cc(C(=O)Nc3cccnc3)c3ccccc3n2)cc1,inactive
8,COC(=O)NC(c1ccc(Br)cc1)C(Cl)(Cl)Cl (centres undefined),inactive
9,CCOc1ccccc1C(=O)Nc1ccc([N+](=O)[O-])cc1OC,inactive
10,CS(=O)(=O)N1CCN(c2ccc(C(=O)NC3C4CC5CC(C4)CC3C5)cc2[N+](=O)[O-])CC1 (centres undefined),inactive
11,NNc1ncnc2sc3c(c12)CCCC3,inactive
12,O=C1CC(N2CCc3ccccc3C2)C(=O)N1c1ccc([N+](=O)[O-])cc1 (centres undefined),active
13,OCCN(Cc1ccccc1)Cc1ccc(-c2ccccc2)cc1,inactive
14,O=C(Nc1cccc(Cl)c1Cl)c1ccc(CN2CCOCC2)cc1,inactive
15,CC(=O)c1ccc(NC(=O)COc2ccc(Br)c(C)c2)cc1,inactive
16,COc1ccc(C(O)=C2C(=O)C(=O)N(CCN3CCOCC3)C2c2ccncc2)cc1C (centres undefined),inactive
17,CC(=O)c1ccc(N2CCN(C(=O)c3c(F)c(F)cc(C)c3Cl)CC2)c(F)c1,inactive
18,Cc1nc(-c2c[nH]c3ccccc23)cs1,inactive
19,CCC(=O)Nc1ccccc1C(=O)N1CCN(Cc2ccccc2)CC1,inactive
20,CCn1c2c(c3cc([N+](=O)[O-])ccc31)CCCC2=O,inactive
21,NC(N)=NS(=O)(=O)c1ccc(NC(=O)c2ccc([N+](=O)[O-])cc2)cc1,inactive
22,CS(=O)(=O)N(CC(=O)N1CCCCCC1)c1cccc(Cl)c1Cl,inactive
23,CN(C)CCCn1cnc2ccccc21,inactive
